High-throughput results as filed in PubChem BioAssay.
Sampled rows, rich in hits. Any-hit rate of the full collection: about 19%.
DT40 TDP1 no CPT: qHTS for Inhibitors of human tyrosyl-DNA phosphodiesterase 1 (TDP1): qHTS in cells in absence of CPT. AID 686978, 2013. Potency, µM (highest dose often 46.2 µM), inactives show top-dose activity change, negative = growth inhibition, hits mostly inhibitors. DT40 Tdp1-/- hTDP1 cells, no CPT, ATP luminescence, 48 h. 15% of 420,000 active; also: nearly all actives have a fitted effect of over 55% in size
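No-CPT arm: Tdp1-/-;hTDP1 DT40 cells (400/well) plus compounds, incubated ≥48 hr at 37 °C. Readout CellTiter-Glo luminescence.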
KB-3-1 cytotox: qHTS assay for MDR1-selective chemotherapeutics: Primary screen using the parental adenocarcinoma cell KB-3-1. 1.4% of 400,000 active. KB-3-1 viability, CellTiter-Glo ATP luminescence, 72 h. AID 1347075, 2019. Potency, µM (titrated, usually from 46.1 µM), most hits filed as cytotoxic; also: nearly all actives have a fitted effect of over 60% in size
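Luminescent ATP read-out (CellTiter-Glo) measures survival of drug-naive KB-3-1 cells after 72 h compound exposure at 37 °C. Titration series was screened from lowest to highest concentration, with DMSO vehicle plates as background controls.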
HT1080-NT tox: qHTS for induction of synthetic lethality in tumor cells producing 2HG: qHTS for the HT-1080-NT fibrosarcoma cell line; HT-1080-NT fibrosarcoma viability, CellTiter-Glo ATP luminescence, 48 h; Potency, µM (highest dose often 46.1 µM), without a hit: at the highest dose activity, negative = less viability, actives largely listed as cytotoxic; 1.6% of 360,000 active; AID 686970, 2013;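 also: NT is the 2HG producing partner of a matched IDH1 knockdown line; 0% = DMSO-treated cells and -100% = media-only wells without cells; nearly all actives have a fitted effect of over 55% in size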
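Viability of the 2HG-overproducing fibrosarcoma line after 48 hours of compound exposure at 37 degrees C was determined by luminescence with CellTiter-Glo, and concentration-effect curves were then fitted and categorized.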
TDP1 cell CPT: qHTS for Inhibitors of human tyrosyl-DNA phosphodiesterase 1 (TDP1): qHTS in cells in presence of CPT; Potency, µM (highest dose often 46.2 µM), inactives show at the top dose activity change, negative = growth inhibition, actives largely listed as inhibitors; 12% of 420,000 active; AID 686979, 2013; chicken DT40 Tdp1-/-;hTDP1 cells + 20 nM CPT, ATP luminescence, 48 h; also: nearly all actives have a fitted effect of over 55% in size
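Chicken DT40 Tdp1-/- cells stably complemented with human TDP1 were seeded at 400 cells/well in medium containing 20 nM camptothecin, exposed to pin-transferred compounds, and grown at 37 °C for at least 48 hr. Viability was read as ATP luminescence.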
HT1080 IDH1KD tx: qHTS for induction of synthetic lethality in tumor cells producing 2HG: qHTS for the HT-1080-IDH1KD cell line. 2% of 360,000 active. HT-1080 IDH1 knockdown viability, ATP luminescence, 48 h. Potency, µM (highest dose often 46.1 µM), without a hit: at the highest dose activity, negative = toxicity, hits mostly cytotoxic;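 also: 0% = DMSO wells and -100% = cell-free medium wells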
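HT-1080-IDH1KD cells (IDH1 knocked down), 750/well in RPMI with 5% FBS, treated with compound 48 h at 37 degrees C. Viability by CellTiter-Glo luminescence, normalised to DMSO and no-cell wells; concentration-response curves classed.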
KB-V1 cytotox: qHTS assay for MDR1-selective chemotherapeutics: Primary screen using the drug-selected MDR subline cells KB-V1; KB-V1 MDR cells viability, CellTiter-Glo, 72 h; Potency, µM (titrated, usually from 46.1 µM), actives largely listed as cytotoxic; 3.4% of 400,000 active; also: nearly all actives have a fitted effect of over 60% in size
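Readout: CellTiter-Glo luminescence, 10 min after addition. Cells: KB-V1 MDR subline, 72 h at 37 degrees C with compound. Analysis: corrected, normalized data fitted to concentration-effect curves.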
* = called active by the depositor; i = inactive; ? = inconclusive; · = no result shown; [ ] = dose if it differs, or a comment. Calls follow the shape of the dose curve; as a rule, active = well fitted curve in the direction sought with a large enough effect; inconclusive = small, poorly fitted or top-dose-only effect, or another doubt; inactive = no such curve, though single readings can be large; an effect the other way counts as inactive or inconclusive. Unless noted, % is scaled to controls: 0 for no effect and ±100 for the full control effect; potency is read from the fitted curve at half-maximal effect.

SMILES	DT40 TDP1 no CPT	KB-3-1 cytotox	HT1080-NT tox	TDP1 cell CPT	HT1080 IDH1KD tx	KB-V1 cytotox
O=C(Cc1ccccc1)Nn1c(-c2ccccc2)nc2ccccc2c1=O	2%	i	0%	1%	15%	18µM*
COc1cc(CN(C)CCc2ccccc2)ccc1OCc1ccccc1	26µM*	i	?	?	?	i
COc1ccc(NS(=O)(=O)c2ccc(-c3cnc(C4CC4)o3)cc2)cc1Cl	1.5µM*	?	·	0.65µM*	·	i
CC(=O)N1CCc2cc(S(=O)(=O)NC(C(=O)Nc3ccc(C)cc3C)C(C)C)ccc21 (stereo not given)	?	i	·	-4%	·	i
CCOCCCNC(=O)C(c1ccc(Cl)cc1)N(Cc1cccs1)C(=O)c1ccc(NC(C)=O)cc1 (stereo not given)	16µM*	i	·	15µM*	·	i
CCN(C(=O)CSc1nnc(-c2ccc(F)cc2)n1C)C1CCS(=O)(=O)C1 (stereo not given)	0%	i	21%	-1%	20%	i
COc1ccc(OCC(=O)Nc2ccccc2N2CCCCC2)cc1	1.6µM*	?	3.3µM*	1.6µM*	4.1µM*	i
O=c1c2ccccc2n2c(-c3ccc(F)c(F)c3)nnc2n1CCc1ccccc1	?	i	·	?	·	i
CCOC(=O)C1C(=O)NC(c2ccccc2)=NC1c1ccc(Cl)cc1 (stereo not given)	-9%	i	0%	-6%	18%	i
Cc1ccccc1N1CCN(C2CCCN(C(=O)c3csc(C(C)C)n3)C2)CC1 (stereo not given)	?	i	-9%	?	-14%	i
c1cc(-c2cc3cc4c(cc3cn2)OCO4)cs1	?	i	5%	15µM*	1%	i
Cc1ccc2c(=O)n3c(nc2c1)C(CC(C)C)NC(=O)c1cccnc1-3 (stereo not given)	?	i	-2%	-4%	-2%	i
Cc1ccc(Cl)cc1N=C(N)N=C(N)N	?	i	8%	?	7%	i
O=C(Cn1cnc2c(nnn2Cc2ccccc2F)c1=O)N1CCN(c2ccccc2)CC1	?	i	-25%	?	2%[9.24 µM]	i
COc1cc(S(=O)(=O)Nc2ccc(C)cc2)ccc1N=Cc1c(C)[nH]n(-c2ccc(C)cc2)c1=O	13µM*	?	?	-23%	?	?
COc1ccc(F)cc1-c1cc(C(=O)Nc2ccc(C)c(NS(C)(=O)=O)c2)[nH]n1	16µM*	i	?	18µM*	?	i
CN1CCN(C(=O)C[C@@H]2C[C@H]3c4cc(NC(=O)c5cccnc5)ccc4O[C@H]3[C@H](CO)O2)CC1	-14%	i	12%	-22%	14%	i
CCC(C)[C@H](NC(=O)NCc1ccc(Cl)cc1)C(=O)O (stereo not given in full)	-14%	i	2%	-4%	-7%	?
CCOC(=O)c1c(C)n(C)c2cc(OCCN(CC)CC)ccc12	0%	i	-24%	1%	3%[9.24 µM]	?
O=C(COc1ccc(-c2ccccc2)cc1)N1CCCC1	?	i	8%	4%	9%	i
Cc1ccc(CC(=O)NCCC(=O)O)cc1	17%	i	24%	2%	16%	i
O=C(Nc1cccc(Cl)c1)c1ccc2nc(Cc3ccccc3)oc2c1	21µM*	15µM*	·	21µM*	·	?
CCc1ccc(OCCCCCn2ccnc2)cc1	18µM*	i	0%	?	-19%	?
COc1ccc(C(O)C(CN2CCOCC2)c2ccccc2)cc1 (stereo not given)	-10%	i	2%	-21%	11%	i
Cc1ccc(-c2cc(-c3n[nH]c(=S)o3)c3ccccc3n2)cc1	21µM*	?	0%	16µM*	-1%	?
SMILES	DT40 TDP1 no CPT	KB-3-1 cytotox	HT1080-NT tox	TDP1 cell CPT	HT1080 IDH1KD tx	KB-V1 cytotox
O=C(CNC(=O)c1ccccc1Cl)OCc1cc(=O)n2ccsc2n1	1%	i	·	19%	·	i
c1ccc2c(c1)nnn2Cc1nnc2sc(-c3ccc4c(c3)OCCO4)nn12	16µM*	i	-1%	?	4%	i
Cc1nnc(N2CCN(c3ccccc3F)CC2)c2c1nnn2Cc1ccccc1Cl	?	i	·	15µM*	·	i
O=C(Nc1ccc2ccccc2c1)Nc1nnc(-c2ccccn2)s1	·	?	·	·	·	i
OCCNc1ncnc2c1sc1nc(N3CCOCC3)c3c(c12)CCC3	15µM*	?	-8%	?	7%	?
NCCN(Cc1ccc(Cl)c(Cl)c1)c1ccc(Br)cn1	4µM*	·	11µM*	4µM*	10µM*	·
Cc1cccc(C(=O)NNC(=O)c2c(O)c3ccccc3n(C)c2=O)c1	29µM*	i	?	?	?	?
CCCc1ccc(NC(=O)C2CCCN(c3cnccn3)C2)cc1 (stereo not given)	21µM*	i	1%	21µM*	1%	i
CC(C(=O)Nc1cccc(C#N)c1)n1nc(-c2ccccc2)c2c(c1=O)CCCC2 (stereo not given)	-24%	?	·	?	·	i
CN(CCNC(=O)c1c[nH]c2c1ccc1ccccc12)CCNC(=O)c1c[nH]c2c1ccc1ccccc12	?	?	?	23µM*	?	?
CSc1ccc(CCNC(=O)Cn2c(C)c3cnn(-c4ccccc4)c(=O)c3c2C)cc1	-17%	i	·	?	·	i
COc1ccc(-c2nnc(SCC(=O)c3ccc(C)o3)o2)cc1	?	?	2%	?	-2%	23µM*
CC1CCN(C(=O)CCC(=O)Nc2ccc([N+](=O)[O-])cc2)CC1	-12%	i	-20%	-3%	?	?
